# Laboratory results: PubChem BioAssay (Tox21)
# Records with an inconclusive call do not appear. Where a call stands in place of a potency, no number is given. A number with no mark means an inactive call. Activity calls are given as the source filed them. Calls come from the whole dose curve; as a rule, active = well fitted cell-killing curve with a large enough effect in the repeat runs; inconclusive = weak or mixed curves, or effect the other way; inactive = flat fitted curve, though single readings scatter.
# Test: cAMP Responsive Elements (CRE) small molecule agonists, cell-based qHTS assay: qHTS cell viability counter screen (AID 2060914);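 note: viability read after 3 h of compound exposure; nearly all actives have a fitted effect of over 50% in size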
# Conditions: CRE-bla HEK293T viability, CellTiter-Glo luminescence, 5 h; series mostly up to 92.4 µM
# From the text: National Center for Advancing Translational Sciences [NCATS]
# Division of Preclinical Innovation [DPI]
# U.S. Environmental Protection Agency [EPA]
# National Institutes of Environmental Health Sciences [NIEHS]
# National Toxicology Program [NTP]
# U.S. Food and Drug Administration [FDA]
# CREB (cyclic-AMP Responsive Element Binding Protein) is a cellular transcription factor. It binds to certain DNA sequences called cAMP Responsive Elements (CRE) and regulates the transcription of the genes. […] This cell line can be used to find agonists/antagonists of the cyclic AMP signaling pathway. The activation of the report gene under culture conditions can be detected by fluorescence intensity. This cell line has been used to screen the Tox21 10K compound library to identify agonists that induce oxidative stress. The cytotoxicity of the Tox21 compound library against the CRE-bla cell line was tested in parallel by measuring the cell viability using CellTiter-Glo assay (Promega, Madison, WI) in the same wells.
# Tox21 Assay Protocol Summary:
# CRE-bla Hek 293T cells were suspended in assay medium (DMEM containing 10% dialyzed FBS, 0.1 mM NEAA, 1 mM sodium pyruvate and 25 mM HEPES) and dispensed at 2,000 cells/5 uL /well into 1536-well black wall/clear bottom plates using a Multidrop Combi (ThermoFisher Scientific, Waltham, MA) dispenser. After the assay plates were incubated at 37 C/5% CO2 for 18 hrs, 23 nL of compounds dissolved in DMSO, positive controls or DMSO only was transferred to the assay plate by a pintool workstation (Kalypsys, San Diego, CA). After the plates were incubated at 37 C/5% CO2 for 3 hrs, 1 uL of LiveBLAzer B/G FRET substrate (Invitrogen, Carlsbad, CA) was added to each well using Bioraptr Flying Reagent Dispenser (FRD, Aurora Discovery, San Diego, CA). The plates were incubated at room temperature for 2 h, then fluorescence intensities were measured using an Envision plate reader (PerkinElmer, Shelton, CT) at Excitation 405nm, Emission 460nm and 530nm. The % activity was determined from the ratio of 460nm/530nm. For cell viability readout that measures cytotoxicity, 4 uL /well of CellTiter-Glo reagent was added into the assay plates using Bioraptr FRD. After 30 min incubation at room temperature, the luminescence intensity in the assay plates was measured using a ViewLux (PerkinElmer, Shelton, CT) plate reader.
SMILES,Potency,"activity change, negative = cytotoxicity"
Cc1ccc(S(=O)(=O)Oc2ccc(N=Nc3ccc(-c4ccc(N=Nc5c(O)ccc6cc(S(=O)(=O)O)cc(S(=O)(=O)O)c56)c(C)c4)cc3C)cc2)cc1,inactive,–
Cc1cccnc1,inactive,–
CC1(C)[C@H](C(=O)OCc2cccc(Oc3ccccc3)c2)[C@@H]1C=C(Cl)Cl,inactive,–
CC1COC(=O)O1 (stereo not given),inactive,–
NCCNCCO,inactive,–
CCCN[C@H]1CCc2nc(N)sc2C1,inactive,–
CN1C(=O)c2ccccc2C1=O,inactive,–
Cc1occc1S,inactive,–
CCNc1nc(N)nc(Cl)n1,inactive,–
Cc1nccn1CC1CCc2c(c3ccccc3n2C)C1=O (stereo not given),inactive,–
CC(CCc1ccc2c(c1)OCO2)NN (stereo not given),inactive,–
CC(NCCC(c1ccccc1)c1ccccc1)c1ccccc1 (stereo not given),inactive,–
CCCCOCCOC(=O)c1cccnc1,inactive,–
Nc1ccc2cc(S(=O)(=O)O)ccc2c1,inactive,–
ONc1ccccc1,inactive,–
CCCC(C)CC (stereo not given),inactive,–
CCOC(=O)COc1cc(-n2ncc(C(F)(F)F)c(C)c2=O)c(F)cc1Cl,inactive,–
C/C=C/c1ccc(OCC)c(O)c1,inactive,–
CN(C)CCc1c[nH]c2ccc(C[C@H]3COC(=O)N3)cc12,inactive,–
Cc1ccc(C)c([N+](=O)[O-])c1,inactive,–

SMILES,Potency,"activity change, negative = cytotoxicity"
CC(C)C(=O)OCC(C)(C)C(O)C(C)C (stereo not given),inactive,–
Nc1ccn([C@@H]2O[C@H](CO)[C@@H](O)C2O)c(=O)n1 (stereo not given in full),inactive,–
CC(=O)OCC=C(C)C,inactive,–
NCCNC(=O)c1ccc(Cl)cn1,inactive,–
O=C(O)CN(CCN(CC(=O)O)CC(=O)O)CC(=O)O,–,-20.1% [at 3.27 µM]
Nc1ccc2c(O)cc(S(=O)(=O)O)cc2c1,inactive,–
Cc1nc2ccccc2c(=O)o1,inactive,–
C=CC(=O)OCC1CCCO1 (stereo not given),inactive,–
CC(C)=CCCC(C)C=O (stereo not given),inactive,–
CC(CCC(=O)O)(c1ccc(O)cc1)c1ccc(O)cc1,inactive,–
CC(C)(C)c1ccc(C(=O)O)cc1,inactive,–
C[Si](C)(C)C,inactive,–
C1N2CN3CN1CN(C2)C3,inactive,–
CCCOC(=O)c1ccc(N)cc1,inactive,–
N=C1C=CC(=C(c2ccc(N)cc2)c2ccc(N)cc2)C=C1,inactive,–
CNCCC(Oc1ccccc1OC)c1ccccc1 (stereo not given),inactive,–
CCn1ccc(NS(=O)(=O)c2ccc(N)cc2)nc1=O,inactive,–
CC(C)(C)c1cc(/C=C2\SC(=N)NC2=O)cc(C(C)(C)C)c1O,inactive,–
CN(C)CCN(Cc1ccc(Cl)cc1)c1ccccn1,inactive,–
CCOC(=O)c1cccnc1,inactive,–
